Measured values from PubChem BioAssay AID2099 (Broad Institute, 2009).
Screen size: about 330,000 compounds; about 230 (0.07%) were called active. The sample holds actives, similar compounds and a random draw of the others, so the mix is not that of the screen.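 Rule for the calls: active = more than half of a compound's replicate wells show inhibition beyond 50%, single wells judged on their own value; inconclusive = some, but no more than half, of replicates pass 50% inhibition; inactive = no replicate passes 50% inhibition.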

Target: Lysine-specific demethylase 4C (Homo sapiens) (UniProt Q9H3R0)
Sequence (Q9H3R0 1-420 limits assumed): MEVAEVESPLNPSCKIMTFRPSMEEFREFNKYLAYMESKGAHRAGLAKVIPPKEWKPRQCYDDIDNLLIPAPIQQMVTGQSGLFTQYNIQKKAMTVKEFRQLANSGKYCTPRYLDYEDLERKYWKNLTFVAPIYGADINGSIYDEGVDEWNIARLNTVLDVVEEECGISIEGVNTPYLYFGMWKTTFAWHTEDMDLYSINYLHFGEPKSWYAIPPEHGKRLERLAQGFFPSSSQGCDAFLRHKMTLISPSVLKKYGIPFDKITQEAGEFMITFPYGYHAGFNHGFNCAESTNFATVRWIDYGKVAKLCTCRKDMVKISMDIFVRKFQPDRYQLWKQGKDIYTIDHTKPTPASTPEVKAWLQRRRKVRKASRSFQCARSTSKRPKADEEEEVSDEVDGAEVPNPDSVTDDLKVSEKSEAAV
Assay: JMJD2C H3K9me3 demethylation blockers – biochemical, fluorescence, DELFIA europium, primary screen (AID 2099);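 note: signal counts dimethyl H3K9 product captured on neutravidin plate; 0% = median of DMSO wells and 100% = 0.3 times that DMSO median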
Details: GST-JMJD2C(1-420) H3K9me3 demethylation, at 2.35 µM, stronger effect = higher value

| SMILES | inhibition |
| --- | --- |
| CCC(CO)Oc1cc(NC(=O)c2cccc3ccccc23)c2ncn(C(C)C)c2c1 (centres undefined) | 51.8% (active) |
| CCC(=O)NC(Nc1cc(C)ccn1)(C(F)(F)F)C(F)(F)F | -10.4% (inactive) |
| O=C(NCc1ccccc1Cl)NC(=O)c1csc([N+](=O)[O-])c1 | -1.75% (inactive) |
| CCOc1ccc(S(=O)(=O)N2CCC(c3ccccc3)CC2)cc1C(=O)O | -0.18% (inactive) |
| CN(/C(=N/S(=O)(=O)c1cccs1)c1ccccc1)c1ccc(O)cc1 | -2.26% (inactive) |
| Cc1ccc2nc(-c3ccc(NC(=O)CN(C)S(=O)(=O)c4ccccc4)cc3)sc2c1 | -15.6% (inactive) |
| CCCCn1c(N)c(N(CC(C)C)C(=O)c2cccc(S(=O)(=O)N3CCN(C(C)=O)CC3)c2)c(=O)[nH]c1=O | -1.72% (inactive) |
| CN(CC1CCCO1)S(=O)(=O)c1ccc(C(=O)Nc2ccc([N+](=O)[O-])cc2)cc1 (centres undefined) | -19.5% (inactive) |
| Cc1cc(NC(=O)[C@H](C)NC(=O)c2ccco2)ccc1Br | -9.73% (inactive) |
| Cc1noc(NS(=O)(=O)c2ccc(N3CC(O)=C(c4ccccc4)C3=N)cc2)c1C | -10.1% (inactive) |
| O=C(c1cc2ccccc2s1)N1CCN(c2ccccn2)CC1 | -6.37% (inactive) |
| CCCCN1CCNC1=S | 0.223% (inactive) |
| CN(Cc1ccccc1)C(=O)C(=O)c1cn(CC(=O)N2CCCC2)c2ccccc12 | 11.9% (inactive) |
| Cc1ccccc1-c1cc(C(=O)NCC2CC2)n(CC2CC(c3cccnc3)=NO2)n1 (centres undefined) | -1.99% (inactive) |
| Cc1cc(C)n(CCNC(=O)CC2C(=O)NCCN2Cc2ccc(C)o2)n1 (centres undefined) | -19.8% (inactive) |
| O=C1c2ccccc2C(=O)N1CCOc1ccc(F)cc1 | -6.36% (inactive) |
| COc1ccccc1CNC(=O)COC(=O)c1cccs1 | -6.88% (inactive) |
| O=C(c1ccc(S(=O)(=O)N2CCCC2)cc1)N1CCN(c2ccccc2F)CC1 | 5.37% (inactive) |
| CC1CCCCC1NC(=O)Cn1cnc2c1c(=O)n(C)c(=O)n2C (centres undefined) | 6.58% (inactive) |
| COc1ccc(F)c(-c2nc(CN3CCC(c4ccccc4)CC3)c(C)o2)c1 | -8.87% (inactive) |
| COc1cccc2cc(C(=O)NCc3ccc(C)cc3)c(=N)oc12 | 0.845% (inactive) |
| CSc1ccccc1NC(=O)c1cc(C2CC2)on1 | 4.43% (inactive) |
| COc1ccc(CC(NC(C)=O)C(=O)N2CCN(C(=O)Nc3cccc(Cl)c3)CC2)cc1OC (centres undefined) | 3.8% (inactive) |
| CCOc1ccc(-c2noc(CCC(=O)NC3CCCC3)n2)cc1OC | 7.26% (inactive) |
